Results from the supplement of paper PMC13380429.
Structures can show the parent of a compound that is named as a salt.

Tested on: Vero E6 infected with SARS-CoV-2
Experiment: inhibition of SARS-CoV-2 cytopathic effect; higher = more antiviral protection, active = above 15
Conditions: 48 h

Measured: inhibition of SARS-CoV-2 cytopathic effect

O=c1[nH]cnc2nc[nH]c12 [hypoxanthine]
inactive: 1 nM 4.22% | 8.33 nM 2.78% | 100 nM 1.76% | 833.33 nM 0.21% | 10000 nM 2.46%

Cc1cccc(-c2[nH]c(CNc3ccccc3F)nc2-c2ccc3ncnn3c2)n1
inactive: 1 nM 0.31% | 8.33 nM 3.47% | 100 nM 1.38% | 833.33 nM 1.08% | 10000 nM 2.46%

O=C(O)C(O)Cc1ccc(O)c(O)c1 (stereo not given) [sodium-danshensu]
inactive: 1 nM 1.07% | 8.33 nM -0.48% | 100 nM 2.17% | 833.33 nM -0.61% | 10000 nM -1.7%

Nc1ncc2c(n1)CC(c1ccco1)CC2=O (stereo not given)
inactive: 1 nM 2.9% | 8.33 nM 3.51% | 100 nM 2.68% | 833.33 nM 4.74% | 10000 nM 3.17%

CCOC(=O)C1=C(C)NC(C)=C(C(=O)OC)C1c1cccc(Cl)c1Cl (stereo not given) [felodipine]
inactive: 1 nM 1.65% | 8.33 nM 3.36% | 100 nM 5.39% | 833.33 nM 4.84% | 10000 nM 1.57%

CCc1ccc(Cc2ccc3c(c2)[C@]2(OC3)O[C@H](CO)[C@@H](O)[C@H](O)[C@H]2O)cc1 [tofogliflozin]
inactive: 1 nM -0.25% | 8.33 nM 0.93% | 100 nM 0.26% | 833.33 nM 1.52% | 10000 nM -0.4%

CC(C)CCC[C@@H](C)[C@H]1CC[C@H]2[C@@H]3CCC4=CC(=NO)CC[C@]4(C)[C@H]3CC[C@]12C [olesoxime]
inactive: 1 nM -0.01% | 8.33 nM 0.28% | 100 nM -0.33% | 833.33 nM -0.32% | 10000 nM 3.9%

Nc1ccc(C(=O)NCC(=O)O)cc1 [4-aminohippuric-acid]
inactive: 1 nM -2.16% | 8.33 nM -0.24% | 100 nM -0.14% | 833.33 nM 0.71% | 10000 nM -1.9%

CCCCn1ccc(N2CCC(c3ccccc3)CC2)c(Cl)c1=O
inactive: 1 nM 1.82% | 8.33 nM 3.38% | 100 nM 1.99% | 833.33 nM 1.64% | 10000 nM -5.17%

Cc1cc(N)c2ccccc2[n+]1CCCCCCCCCC[n+]1c(C)cc(N)c2ccccc21 [dequalinium]
inactive: 1 nM 1.5% | 8.33 nM 2.58% | 100 nM -2.33% | 833.33 nM -2.88% | 10000 nM -3.48%

CNC(=O)c1c(-c2ccc(F)cc2)oc2cc(N(CCO)S(C)(=O)=O)c(C3CC3)cc12 [nesbuvir]
inactive: 1 nM 0.34% | 8.33 nM 0.12% | 100 nM 0.33% | 833.33 nM -1.14% | 10000 nM -3.08%

O=C(c1ccc(F)cc1)N1CCC[C@H](c2nc(-c3ccc(F)cc3)no2)C1
inactive: 1 nM -1.67% | 8.33 nM -0.59% | 100 nM -0.85% | 833.33 nM 0.74% | 10000 nM 2.44%

O=C1c2ccccc2-n2c1nc1ccccc1c2=O [tryptanthrin]
inactive: 1 nM 3.12% | 8.33 nM -0.23% | 100 nM 0.33% | 833.33 nM 0.62% | 10000 nM 0.39%

CN[C@@H]1[C@H](O[C@H]2[C@H](O[C@H]3[C@H](O)[C@@H](O)[C@H](N=C(N)N)[C@@H](O)[C@@H]3N=C(N)N)O[C@@H](C)[C@]2(O)C=O)O[C@@H](CO)[C@H](O)[C@H]1O [STREPTOMYCIN SULFATE [5mM; 10% aq DMSO + 5mM ethanolamine]]
inactive: 1 nM -0.46% | 8.33 nM -1.64% | 100 nM -0.12% | 833.33 nM 1.53% | 10000 nM 0.2%

NC(=O)CN1CC[C@@H](NC(=O)[C@@H]2CCCN2)C1=O
inactive: 1 nM 1.05% | 8.33 nM -1.41% | 100 nM 0.01% | 833.33 nM 0.9% | 10000 nM 0.65%

Cc1cc(C)cc(C(=O)NOCCCCCC(=O)NO)c1
inactive: 1 nM 2.07% | 8.33 nM -0.95% | 100 nM -1.04% | 833.33 nM -9.5% | 10000 nM -23.1%

NC(=O)c1nc(F)cnc1O [favipiravir]
inactive: 1 nM -4.88% | 8.33 nM -2.34% | 100 nM -0.79% | 833.33 nM 0.84% | 10000 nM -6.81%

CO[C@H]1C[C@@H]2CC[C@@H](C)[C@@](O)(O2)C(=O)C(=O)N2CCCC[C@H]2C(=O)O[C@H]([C@H](C)C[C@@H]2CC[C@@H](O)[C@H](OC)C2)CC(=O)[C@H](C)/C=C(\C)[C@@H](O)[C@@H](OC)C(=O)[C@H](C)C[C@H](C)/C=C/C=C/C=C/1C [sirolimus]
inactive: 1 nM -1.48% | 8.33 nM -3.33% | 100 nM -1.82% | 833.33 nM -0.23% | 10000 nM -0.88%

COc1ccc2c(NC(=O)Nc3cccc(C(F)(F)F)n3)ccnc2c1
inactive: 1 nM 1.28% | 8.33 nM 1.81% | 100 nM 2.91% | 833.33 nM 10.2% | 10000 nM 11.1%
